Cycloheximide cs = Cycloheximide Counterscreen for Small Molecule Inhibitors of Shiga Toxin; 300,000 tested, 12% active; cell reporter, cycloheximide protein synthesis inhibition counterscreen; max response, %; AID 2314, 2010; in the data active = max response mostly above about 13%, no sharp cut-off; inactive = mostly below about 14%; also: read at 38.3 µM for the half of the compounds with a filed dose; 0% is about no effect
Shiga toxin inh = A qHTS for Small Molecule Inhibitors of Shiga Toxin | Vero cells, Shiga toxin protein synthesis inhibition reporter | inhibition, % at 38.7 µM | 290,000 tested, 9.2% active; in the data active = inhibition mostly above about 28%, no sharp cut-off; inactive = mostly below about 43%; also: 0% is about no effect
Marburg entry inh = qHTS for inhibitors of binding or entry into cells for Marburg Virus | Marburg virus pseudotyped entry inhibition, cell reporter | Potency, µM (doses to about 37.8 µM), without a hit: top-dose activity change, negative = inhibition, actives largely listed as inhibitors | 300,000 tested, 1.8% active; calls by dose curve; tested in HEK293 cells; also: potency is read from the fitted curve at half-maximal effect; % is scaled to controls: 0 for no effect and ±100 for the full control effect
Lassa entry inh = qHTS for Inhibitors of binding or entry into cells for Lassa Virus; Lassa virus pseudotype entry inhibition, cell reporter; Potency, µM (top dose mostly 37.9 µM), without a hit: at the top dose activity change, negative = inhibition, most hits filed as inhibitors; 300,000 tested, 1.2% active; AID 540256, 2011; calls by dose curve; tested in HEK293 cells; also: potency is read from the fitted curve at half-maximal effect; % is scaled to controls: 0 for no effect and ±100 for the full control effect; nearly all actives have a fitted effect of over 50% in size
AMA1 RON2 block = qHTS for Inhibitors of AMA1-RON; Towards Development of Antimalarial Drug Lead: Primary Screen; Plasmodium falciparum AMA1 (3D7) - RON2 peptide interaction; 360,000 tested, 0.2% active; Potency, µM (doses to about 58.2 µM), for the others: at the highest dose activity change, negative = inhibition, hits mostly inhibitors; AlphaScreen AMA1-biotinylated RON2 peptide binding; active = well fitted inhibition curve with a large enough effect; inconclusive = small, poorly fitted or top-dose-only effect; inactive = no such curve, though single readings can be large or run the other way;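 also: potency is read from the fitted curve at half-maximal effect; 0% = vehicle wells and -100% = peptide control; nearly all actives have a fitted effect of over 45% in size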
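AMA1 (3D7) with his tag at 25 nM final met compounds first, then biotinylated RON2 peptide at 25 nM; detection used donor plus acceptor beads, 10 µg/mL apiece, read by AlphaScreen after 30 min at room temperature.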
The depositor's hits bear a star; [ ] = dose if it differs, or a comment. Shown is part of a subset that was picked to be rich in hits.

Results for O=C(NCCc1ccccc1)c1cc(-c2ccco2)on1 ?
Cycloheximide cs: 45*; Shiga toxin inh: 104*; Marburg entry inh: -1%; Lassa entry inh: -3%; AMA1 RON2 block: -4%

What do the screens show for `O=C(N/N=C/c1ccccc1)c1[nH]ncc1Br`?
Cycloheximide cs: 44*; Shiga toxin inh: 110*; Marburg entry inh: inconclusive; Lassa entry inh: -14%; AMA1 RON2 block: 49%

Results for C=C(C)CNC(=S)N/N=C1\CCCCc2ccccc21 ?
Cycloheximide cs: 4; Shiga toxin inh: -4; Marburg entry inh: -31%[46.1 µM]; Lassa entry inh: inconclusive; AMA1 RON2 block: 10%

Results for Cn1c(=O)c(C(=O)Nc2ccccn2)c(O)c2ccccc21 ?
Cycloheximide cs: 33*; Shiga toxin inh: 44*; Marburg entry inh: inconclusive; Lassa entry inh: inconclusive; AMA1 RON2 block: 57%

Results for O=C(NCCC1=CCCCC1)C(=O)c1c[nH]c2ccccc12 ?
Cycloheximide cs: 26*; Shiga toxin inh: 49*; Marburg entry inh: inconclusive; Lassa entry inh: inconclusive; AMA1 RON2 block: -2%[11.6 µM]

How did COC(=O)c1ccccc1NC(=O)CSc1nc(O)cc(=O)n1C1CCCC1 do in these assays?
Cycloheximide cs: 1; Shiga toxin inh: -12; Marburg entry inh: -13%; Lassa entry inh: 15%; AMA1 RON2 block: -2%

What do the screens show for `O=C(Nc1ccc2c(c1)OCO2)C1Cc2ccccc2CN1S(=O)(=O)c1cccs1` (stereo not given)?
Cycloheximide cs: 18*; Shiga toxin inh: 26; Marburg entry inh: -17%; Lassa entry inh: -4%; AMA1 RON2 block: -5%

Results for CCOC(=O)CC(NC(=O)Cn1nnc(-c2ccccc2F)n1)c1ccccc1Cl (stereo not given) ?
Cycloheximide cs: 4; Shiga toxin inh: -10; Marburg entry inh: inconclusive; Lassa entry inh: -18%[46.1 µM]; AMA1 RON2 block: 12%

Results for Cn1ncc(SCc2ccccc2)c(Cl)c1=O ?
Cycloheximide cs: 8; Shiga toxin inh: -5; Marburg entry inh: inconclusive; Lassa entry inh: inconclusive; AMA1 RON2 block: -4%

How did COc1ccc2cc(C(=O)/C=C/c3cc(OC)c(OC)c(OC)c3)ccc2c1 do in these assays?
Cycloheximide cs: 17; Shiga toxin inh: 12; Marburg entry inh: inconclusive; Lassa entry inh: -30%[46.1 µM]; AMA1 RON2 block: -17%

Results for Cn1cccc1C(=O)OCc1csc(-c2ccccc2)n1 ?
Cycloheximide cs: 22*; Shiga toxin inh: 77*; Marburg entry inh: inconclusive; Lassa entry inh: inconclusive; AMA1 RON2 block: -12%

How did O=C(CSc1nnc(-c2ccco2)c(-c2ccco2)n1)Nc1ccccc1 do in these assays?
Cycloheximide cs: 31*; Shiga toxin inh: 27; Marburg entry inh: -3%; Lassa entry inh: -11%; AMA1 RON2 block: inconclusive

What do the screens show for `NC(=O)c1ccccc1NC(=O)COc1ccc2c(c1)OCO2`?
Cycloheximide cs: 29*; Shiga toxin inh: 85*; Marburg entry inh: inconclusive; Lassa entry inh: inconclusive; AMA1 RON2 block: 6%

What do the screens show for `COc1ccc(NC(=O)NC23CC4CC(CC(C4)C2)C3)cc1OC`?
Cycloheximide cs: 9; Shiga toxin inh: -2; Marburg entry inh: 14%; Lassa entry inh: 3%; AMA1 RON2 block: 1%

Results for CCOc1ccc(C(=O)Nn2cnnc2)cc1 ?
Cycloheximide cs: 8; Shiga toxin inh: 22; Marburg entry inh: 1%; Lassa entry inh: 20%; AMA1 RON2 block: -11%

Results for N#C/C(=C\c1ccc(OCc2ccc(F)cc2)cc1)C(=O)Nc1cccc(C(=O)O)c1 ?
Cycloheximide cs: 3; Shiga toxin inh: 42; AMA1 RON2 block: -6%

Results for O=C1OC(Nc2ccc3ncccc3c2)c2ccccc21 (stereo not given) ?
Cycloheximide cs: 27*; Shiga toxin inh: 54*; Marburg entry inh: 5%; Lassa entry inh: 3%; AMA1 RON2 block: -4%

What do the screens show for `CCC(CC)NC(=O)Cc1ccccc1OC`?
Cycloheximide cs: -4; Shiga toxin inh: -15; Marburg entry inh: 1%; Lassa entry inh: 4%; AMA1 RON2 block: -7%

What do the screens show for `COc1ccc(C2c3c(ncn(CCN4CCOCC4)c3=N)Oc3ccc4ccccc4c32)cc1OC` (stereo not given)?
Cycloheximide cs: -2; Shiga toxin inh: -25; Marburg entry inh: 10µM*; Lassa entry inh: inconclusive; AMA1 RON2 block: -2%

What do the screens show for `O=C(N/N=C/c1oc(O)c2ccccc12)c1ccccc1O`?
Cycloheximide cs: 6; Shiga toxin inh: 19; AMA1 RON2 block: 98%

Results for COc1ccc(OC)c(NC(=O)Nc2ccc3c(c2)OCO3)c1 ?
Cycloheximide cs: 15*; Shiga toxin inh: 56*; AMA1 RON2 block: -2%

How did CC(=O)NNc1ncnc2c1cnn2-c1ccc(C)c(C)c1 do in these assays?
Cycloheximide cs: 56*; Shiga toxin inh: 65*; Marburg entry inh: 27%[46.1 µM]; Lassa entry inh: 0%; AMA1 RON2 block: 121%

Results for COC(=O)[C@]12CCCCC=C1N(Cc1ccccc1)C(=O)[C@H](CC(=O)N1CCCCC1)C2 ?
AMA1 RON2 block: -2%

How did CN(C)c1ccc(/C=C/c2ccc3ccccc3n2)cc1 do in these assays?
Cycloheximide cs: -5; Shiga toxin inh: -19; AMA1 RON2 block: 2%

How did Clc1ccc2c(N/N=C/c3ccc(Br)cc3)ccnc2c1 do in these assays?
Cycloheximide cs: 9; Shiga toxin inh: 21; Marburg entry inh: 3.3µM*; Lassa entry inh: inconclusive; AMA1 RON2 block: 6%[11.6 µM]

Results for O=C(Nc1ccc2c(c1)OCO2)C1CCN(S(=O)(=O)c2cccs2)CC1 ?
Cycloheximide cs: 8.4*; Shiga toxin inh: 42*; Marburg entry inh: 13%; Lassa entry inh: 2%; AMA1 RON2 block: 33%

What do the screens show for `CS(=O)(=O)N1CCc2cc(NC(=O)c3ccc(Cl)cc3Cl)ccc21`?
Cycloheximide cs: 21*; Shiga toxin inh: 44; Marburg entry inh: inconclusive; Lassa entry inh: inconclusive; AMA1 RON2 block: 4%

How did Clc1ccc(Oc2ccccc2)c2ncccc12 do in these assays?
Cycloheximide cs: -4; Shiga toxin inh: -4; Marburg entry inh: 6%[46.1 µM]; Lassa entry inh: 17%[46.1 µM]; AMA1 RON2 block: 11%

Results for COC(=O)N/N=C(C)/C=C/c1ccccc1 ?
Marburg entry inh: 7%; Lassa entry inh: 1%; AMA1 RON2 block: -20%

What do the screens show for `COc1cc(NC(=O)c2cccs2)c(OC)cc1NC(=O)CCn1nnc2ccccc21`?
Cycloheximide cs: -2; Shiga toxin inh: -10; Marburg entry inh: 18%; Lassa entry inh: -7%; AMA1 RON2 block: 12%

What do the screens show for `Oc1c(C=Nc2ccccc2)sc2ccccc12`?
Cycloheximide cs: -2; Shiga toxin inh: 3; Marburg entry inh: inconclusive; Lassa entry inh: inconclusive; AMA1 RON2 block: 9%

How did Cc1nccc(-c2ccc3c(c2)OCO3)n1 do in these assays?
Cycloheximide cs: 13; Shiga toxin inh: 14; Marburg entry inh: 12%[46.1 µM]; Lassa entry inh: 3%; AMA1 RON2 block: 3%

How did CCN(CC)CCCNC(=O)c1cc(-c2ccc3c(c2)OCO3)on1 do in these assays?
Cycloheximide cs: 6; Shiga toxin inh: 26; Marburg entry inh: inconclusive; Lassa entry inh: 7%[46.1 µM]; AMA1 RON2 block: 7%

Results for COc1c(OC(C)=O)ccc(/C=N\NC(=O)c2ccc(Br)cc2)c1[N+](=O)[O-] ?
Cycloheximide cs: 1; Shiga toxin inh: -1; Marburg entry inh: -5%[46.1 µM]; Lassa entry inh: inconclusive; AMA1 RON2 block: -21%

How did COc1cc(C2CC(=O)Oc3ccc(O)cc32)cc(OC)c1OC (stereo not given) do in these assays?
Cycloheximide cs: 9; Shiga toxin inh: inactive

Results for O=C(Nc1cccc(Cl)c1)OCCOc1ccccc1 ?
Cycloheximide cs: 56*; Shiga toxin inh: 75*; AMA1 RON2 block: 15%
